Laboratory results as given in PubChem BioAssay (NCI).
Compounds without any hit were thinned out: in the full panel of roughly 79,000, 15% have a hit. Active and inactive are the calls of the source. Rule as the data show it: active = growth inhibition above about 70%; inactive = the rest.

Experiment: NCI Yeast Anticancer Drug Screen. Data for the mlh1 rad18 strain (AID 175)
Conditions: S. cerevisiae mlh1 rad18 strain growth inhibition; at 50.0 µM; active compounds read high
Protocol: Growth inhibition of yeast strains with defined genetic alterations is measured as a screen for potential anti-cancer activity. Selected strains with alterations in DNA damage repair or cell cycle control were exposed to compounds and growth inhibition was measured relative to vehicle treated controls. The strain used in this assay is mlh1 rad18
In the case of NC(=O)c1ccc(N=C(N)N=C(N)N)cc1, the growth inhibition is reported as -2.05% (inactive).
With Nc1nc2c(c(-c3nc(N)nc4c3CCc3ccccc3-4)n1)CCc1ccccc1-2 the growth inhibition was 2.9% (inactive).
In the case of CCCCNC(=O)C(=O)NCCCC, the growth inhibition is reported as 1.75% (inactive).
In the case of O=C(Cc1nc2ccc([N+](=O)[O-])cc2nc1CC(=O)c1cccnc1)c1cccnc1, the growth inhibition is reported as 9.6% (inactive).
For Cc1cc2nc(CC(=O)c3ccccc3)c(=O)[nH]c2cc1C, the growth inhibition was 31.3% (inactive).
In the case of C/C(=N/NC(N)=O)c1ccco1, the growth inhibition is reported as -3.55% (inactive).
For COc1ccc2c(c1)CCc1c-2n[nH]c1-c1[nH]nc2c1CCc1cc(OC)ccc1-2, the growth inhibition was -5% (inactive).
For CCOC(=O)C(=O)C=P(c1ccccc1)(c1ccccc1)c1ccccc1, the growth inhibition was -24.2% (inactive).
In the case of O=C(O)CCC(NC(=O)OCc1ccccc1)C(=O)O (stereo not given), the growth inhibition is reported as -5.15% (inactive).
For CC(=O)Nc1c(C)cc(C)cc1C, the growth inhibition was 0.1% (inactive).
With c1cc2cccc3c4cccc5cccc(c(c1)c23)c54 the growth inhibition was -15.4% (inactive).
In the case of Cc1ccc(C(=O)NC2c3ccccc3Oc3ccccc32)cc1, the growth inhibition is reported as -5% (inactive).
In the case of CC12CC3CC1C(C(=O)O2)C3C(=O)O (stereo not given), the growth inhibition is reported as -8.8% (inactive).
With COc1cc([C@@H]2c3cc4c(cc3[C@H](O)[C@H]3COC(=O)[C@H]23)OCO4)cc(OC)c1OC the growth inhibition was 9% (inactive).
For CSC(=N\N=C\c1ccc(N(C)C)cc1)/N=C/N(C)C, the growth inhibition was 25.1% (inactive).
With CCN(CC)C(=O)/C=C(/C)c1ccccc1 the growth inhibition was -29.8% (inactive).
For CC(=O)c1ccc(C(C)(C)C)cc1, the growth inhibition was 15% (inactive).
In the case of Oc1ccccc1O, the growth inhibition is reported as 8.25% (inactive).
In the case of COc1ccc(C)cc1OC, the growth inhibition is reported as -5.65% (inactive).
In the case of S=C(Nc1ccccc1)N1CCCCC1, the growth inhibition is reported as -8.4% (inactive).
For CSc1[nH]c(=O)ncc1F, the growth inhibition was -7.45% (inactive).
With CC(C)=NNc1ccc([N+](=O)[O-])cc1[N+](=O)[O-] the growth inhibition was 44.3% (inactive).
With c1ccc(CN2COc3c(ccc4c3OCN(Cc3ccccc3)C4)C2)cc1 the growth inhibition was 8.3% (inactive).
For N#CCc1ccc([N+](=O)[O-])cc1, the growth inhibition was -6.3% (inactive).
With CC(=O)OCC1CCCO1 (stereo not given) the growth inhibition was -32% (inactive).
With O=C(Cc1nc2ccc([N+](=O)[O-])cc2nc1CC(=O)c1ccccc1)c1ccccc1 the growth inhibition was -1.1% (inactive).
In the case of OCCN1CCOCC1, the growth inhibition is reported as 27.2% (inactive).
For COc1cc2c(cc1O)CC[C@@H]1C2CC[C@@]2(C)C1CC[C@@H]2O (stereo not given in full), the growth inhibition was 18.3% (inactive).
In the case of O=C(Nc1ccccc1C(=O)NCC1CC1)c1cccs1, the growth inhibition is reported as -1.6% (inactive).
In the case of O=C(N/N=C/c1ccccc1O)Nc1nn[nH]n1, the growth inhibition is reported as 9% (inactive).
For CC(C)C(C#N)(C(C)C)C(C)C, the growth inhibition was 22.4% (inactive).
In the case of Cc1ccc(/C(C#N)=C/c2ccc3c(c2)OCO3)cc1, the growth inhibition is reported as 21.2% (inactive).
For O=c1[nH]n(-c2ccccc2)c(=O)cc1Cl, the growth inhibition was 2% (inactive).
In the case of CC1(C)Nc2cccc3c(N=Nc4ccc(N=Nc5ccccc5)c5ccccc45)ccc(c23)N1, the growth inhibition is reported as -74.6% (inactive).
With N#Cc1ccc(OC(=O)Nc2ccc(Cl)c(Cl)c2)cc1 the growth inhibition was 5.8% (inactive).
In the case of CCOC(=O)/C(C#N)=C/c1cccc(C)c1, the growth inhibition is reported as -6.55% (inactive).
For C#C[C@H]1CCCCCC1O (stereo not given in full), the growth inhibition was 21.9% (inactive).
For O=C(O)CNC(=O)c1ccccc1, the growth inhibition was -47.6% (inactive).
For COC(=O)/C=C/C(=O)NC(N)=O, the growth inhibition was -8.05% (inactive).
For COc1ccc(-c2cc(-c3cc(-c4ccc(OC)cc4)nc(N)n3)nc(N)n2)cc1, the growth inhibition was 9.8% (inactive).
